Our source for the Potency and max activation values is PubChem BioAssay (Tox21).

“And” between values parts separate entries of the source, which are not always exact repeats. Equal values may be shown once. Inconclusive results are not listed. A structure can be active in one record and inactive in another. The source made the active and inactive calls. Calls follow the shape of the dose curve; as a rule, active = well fitted curve in the direction sought with a large enough effect in the repeat runs; inconclusive = weak or mixed curves; inactive = no such curve, though single readings can be large; an effect the other way counts as inactive or inconclusive.

Assay [1] is described as follows: Human pregnane X receptor (PXR) small molecule agonists, qHTS cell viability counter screen (AID 1346977). Also: nearly all actives have a fitted effect of over 50% in size. Also: potency is read from the fitted curve at half-maximal effect. An outline of the steps:
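PXR-Luc HepG2 cells in medium with 5% charcoal-stripped FBS were pre-incubated 5hr, then exposed to compounds for 24hr at 37C. Viability was read in the same wells by CellTiter-Fluor fluorescence, reagent added after 23hr with a 1hr incubation.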

Assay [2] can be described thus: Caspase-3/7 induction in HepG2 cells by small molecules, qHTS assay (AID 1346978). Also: nearly all actives have a fitted effect of over 15% in size. An outline of the steps:
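Caspase-3/7 induction was measured by Caspase-Glo 3/7 luminescence (30 min, room temperature) after a 17 hr compound exposure of wild-type HepG2 cells seeded at 2,000 per well and pre-incubated 5 hr.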
(qHTS replaces the single test concentration by a dilution series.)

A short description of assay [3]: Caspase-3/7 induction in CHO-K1 cells by small molecules, qHTS cell viability counter screen (AID 1346979). Also: nearly all actives have a fitted effect of over 35% in size. Also: potency is read from the fitted curve at half-maximal effect. In short, it runs like this: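 Wild-type CHO-K1 cells were seeded at 1,500 per well, rested 5hr at 37 C, then exposed to compounds in DMSO. After 16hr, CellTiter-Fluor reagent was added and fluorescence read 1hr later as the viability measure.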
The nature of assay [4]: Caspase-3/7 induction in CHO-K1 cells by small molecules, qHTS assay (AID 1346980). Also: nearly all actives have a fitted effect of over 15% in size. An outline of the steps: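 Luminescent Caspase-Glo 3/7 read (30min, room temperature) quantified apoptosis induction. Cells were wild-type CHO-K1, treated with compound for 17hr at 37 C and 5% CO2.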
Assay [5] can be described thus: Caspase-3/7 induction in HepG2 cells by small molecules, qHTS cell viability counter screen (AID 1346981). Also: nearly all actives have a fitted effect of over 30% in size. Also: potency is read from the fitted curve at half-maximal effect. In short, it runs like this: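 CellTiter-Fluor fluorescence measured viability in the same wells used for Caspase-Glo 3/7. HepG2 (wild type) at 2,000 cells/well were pre-incubated 5 hr, dosed, and given reagent at 16 hr, with 1 hr further at 37C.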
Assay [6] has as its target Cytochrome P450 2C19 (Homo sapiens) (UniProt P33261). The experiment in a line: Cytochrome P450 Family 2 Subfamily C Member 19 (CYP2C19) small molecule antagonists: luciferase reporter qHTS assay (AID 1671197). Also: nearly all actives have a fitted effect of over 65% in size. Also: potency is read from the fitted curve at half-maximal effect. An outline of the steps: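 Enzyme-substrate mix with proluciferin substrate (P450-Glo CYP2C19 system) preincubated with compounds 10 min at room temperature; NADPH regeneration solution added, 37C for 1 h; detection reagent stops reaction, luminescence read after 20 min. Ketoconazole positive control.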
(A reporter such as luciferase makes a cellular process visible.)

For assay [7], the target named is Cytochrome P450 1A2 (Homo sapiens) (UniProt P05177). The assay is described as follows: Cytochrome P450 Family 1 Subfamily A Member 2 (CYP1A2) small molecule antagonists: luciferase reporter qHTS assay (AID 1671199). Also: nearly all actives have a fitted effect of over 50% in size. Also: potency is read from the fitted curve at half-maximal effect. An outline of the steps: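 Luminescence from luciferin formed by CYP1A2 from a proluciferin substrate, read 20 min after detection reagent. Compound was pre-incubated 10 min with enzyme-substrate, and reaction started with NADPH regeneration solution for 1 h at room temperature; furafylline control.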

Assay [8] deals with Voltage-gated inwardly rectifying potassium channel KCNH2 (Homo sapiens) (UniProt Q12809). The assay is described as follows: Human Ether-a-go-go-Related Gene (hERG) channel small molecule antagonists: fluorescence cell-based qHTS assay (AID 1671200).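 Also: hERG-expressing U2OS cells given a thallium stimulus after FluxOR II dye loading; series mostly up to about 77 µM; nearly all actives have a fitted effect of over 50% in size.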 An outline of the steps:
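U2OS cells expressing the channel were plated at 1000 cells/well, incubated overnight at 37 C, then loaded with FluxOR II thallium-sensitive dye for 1 h at room temperature in the dark, with a further 10 min at room temperature before stimulation.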
A general note: hERG is a cardiac potassium channel; its block is linked to QT prolongation.

Assay [9] deals with Cytochrome P450 3A4 (Homo sapiens) (UniProt P08684). The assay is described as follows: Cytochrome P450 Family 3 Subfamily A Member 4 (CYP3A4) small molecule antagonists: luciferase reporter qHTS assay (AID 1671201). Also: nearly all actives have a fitted effect of over 50% in size. Also: potency is read from the fitted curve at half-maximal effect. An outline of the steps:
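P450-Glo CYP3A4 system with proluciferin substrate; compounds preincubated 10 min RT with enzyme-substrate mix, then NADPH regeneration added for 1 h RT. Detection reagent 20 min, luminescence read as relative luminescence units.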

Assay [10] has as its target Nuclear receptor subfamily 1 group I member 2 (Homo sapiens) (UniProt O75469). The experiment in a line: Human pregnane X receptor (PXR) small molecule agonists, qHTS assay (AID 1346982). Also: nearly all actives have a fitted effect of over 35% in size. Also: potency is read from the fitted curve at half-maximal effect. An outline of the steps:
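Agonist mode: luminescence from ONE-Glo after 24 h compound exposure at 37C in HepG2 cells carrying hPXR-responsive CYP3A4 luciferase, plated in charcoal-stripped serum medium 5 h beforehand.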

For assay [11] the target is unchanged. The assay is described as follows: CYP3A4 induction through human pregnane X receptor (PXR) by small molecules, qHTS assay (AID 1346984). Also: nearly all actives have a fitted effect of over 40% in size. In short, it runs like this:
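Read-out is luminescence after One-Glo addition, following a 3 hr, 37C incubation with Luciferin-IPA CYP3A4 substrate (3uM final). Before that, compounds were on DPX-2 cells (HepG2 co-transfected with PXR element plus CYP3A4-promoter luciferase) for 24 hr at 37C.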

The target is the same in assay [12]. The experiment in a line: Human pregnane X receptor (PXR) activation by small molecules, qHTS assay (AID 1346985). Also: nearly all actives have a fitted effect of over 40% in size. In short, it runs like this: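 DPX-2 cells (HepG2 co-transfected with a PXR response element and a CYP3A4-promoter luciferase construct) were seeded at 2,000 per well, rested 5 hr at 37C, then exposed to DMSO-dissolved compounds for 24 hr. Activation was read as luciferase luminescence.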

Assay [13] has as its target Cytochrome P450 2C9 (Homo sapiens) (UniProt P11712). The experiment in a line: Cytochrome P450 Family 2 Subfamily C Member 9 (CYP2C9) small molecule antagonists: luciferase reporter qHTS assay (AID 1671198). Also: nearly all actives have a fitted effect of over 50% in size. Also: potency is read from the fitted curve at half-maximal effect. In short, it runs like this: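 Enzyme-substrate mix preincubated with compound 10 min at room temperature; reaction started with NADPH regeneration solution, 1 h 37C. Luminescent luciferin product read after 20 min detection reagent.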

Assay [14] deals with Nuclear receptor subfamily 1 group I member 2 (Rattus norvegicus) (UniProt Q9R1A7). The experiment in a line: Rat pregnane X receptor (rPXR) activation by small molecules, qHTS assay (AID 1346983). Also: nearly all actives have a fitted effect of over 20% in size. Conditions: rPXR luciferase reporter cells, One-Glo luminescence, 24 h; max activation: stronger effect = higher value. An outline of the steps: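 Luminescent readout (One-Glo luciferase, 30 min room temperature) followed 24 hr compound treatment at 37 C of rPXR cells plated 2,000 per well and preincubated 5hr; qHTS format with compounds delivered in DMSO.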

The target of assay [15] is Cytochrome P450 2D6 (Homo sapiens) (UniProt P10635). The experiment in a line: Cytochrome P450 Family 2 Subfamily D Member 6 (CYP2D6) small molecule antagonists: luciferase reporter qHTS assay (AID 1671196). Also: nearly all actives have a fitted effect of over 50% in size. Also: potency is read from the fitted curve at half-maximal effect. An outline of the steps: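 CYP2D6 activity was followed as luminescence from its luciferin product after a 1 h NADPH-driven reaction at room temperature. Enzyme-substrate mix and compound were pre-incubated for 10 min, and the signal was read 20 min after adding detection reagent.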
% is scaled to controls: 0 for no effect and ±100 for the full control effect.

Nuclear receptor subfamily 1 group I member 2 (Rattus norvegicus), sequence (Q9R1A7 whole entry, looked up): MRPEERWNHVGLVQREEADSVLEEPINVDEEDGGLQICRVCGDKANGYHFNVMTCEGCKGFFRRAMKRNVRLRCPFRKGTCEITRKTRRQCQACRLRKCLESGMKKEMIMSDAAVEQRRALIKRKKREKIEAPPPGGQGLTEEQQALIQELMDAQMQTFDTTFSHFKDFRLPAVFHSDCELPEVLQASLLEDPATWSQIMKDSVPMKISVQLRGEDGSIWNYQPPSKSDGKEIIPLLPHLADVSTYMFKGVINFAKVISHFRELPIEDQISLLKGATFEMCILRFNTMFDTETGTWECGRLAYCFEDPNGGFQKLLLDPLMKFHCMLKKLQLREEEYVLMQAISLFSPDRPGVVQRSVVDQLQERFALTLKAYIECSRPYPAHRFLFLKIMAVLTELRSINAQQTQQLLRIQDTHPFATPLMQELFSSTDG
Cytochrome P450 2C9 (Homo sapiens), sequence (P11712 whole entry, looked up): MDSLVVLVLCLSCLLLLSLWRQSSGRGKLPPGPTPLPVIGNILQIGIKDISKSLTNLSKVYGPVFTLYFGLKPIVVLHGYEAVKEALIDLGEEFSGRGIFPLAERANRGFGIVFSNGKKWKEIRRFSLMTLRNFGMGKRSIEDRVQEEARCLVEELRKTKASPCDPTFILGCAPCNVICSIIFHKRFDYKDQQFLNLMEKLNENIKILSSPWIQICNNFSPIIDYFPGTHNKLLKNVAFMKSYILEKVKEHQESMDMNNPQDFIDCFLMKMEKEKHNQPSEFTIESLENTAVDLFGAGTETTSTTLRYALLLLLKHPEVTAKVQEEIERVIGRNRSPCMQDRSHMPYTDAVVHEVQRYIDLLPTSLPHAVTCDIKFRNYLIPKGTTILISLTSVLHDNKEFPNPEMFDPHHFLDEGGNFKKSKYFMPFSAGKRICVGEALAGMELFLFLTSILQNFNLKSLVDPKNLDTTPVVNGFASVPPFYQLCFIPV
Cytochrome P450 2D6 (Homo sapiens), sequence (P10635 whole entry, looked up): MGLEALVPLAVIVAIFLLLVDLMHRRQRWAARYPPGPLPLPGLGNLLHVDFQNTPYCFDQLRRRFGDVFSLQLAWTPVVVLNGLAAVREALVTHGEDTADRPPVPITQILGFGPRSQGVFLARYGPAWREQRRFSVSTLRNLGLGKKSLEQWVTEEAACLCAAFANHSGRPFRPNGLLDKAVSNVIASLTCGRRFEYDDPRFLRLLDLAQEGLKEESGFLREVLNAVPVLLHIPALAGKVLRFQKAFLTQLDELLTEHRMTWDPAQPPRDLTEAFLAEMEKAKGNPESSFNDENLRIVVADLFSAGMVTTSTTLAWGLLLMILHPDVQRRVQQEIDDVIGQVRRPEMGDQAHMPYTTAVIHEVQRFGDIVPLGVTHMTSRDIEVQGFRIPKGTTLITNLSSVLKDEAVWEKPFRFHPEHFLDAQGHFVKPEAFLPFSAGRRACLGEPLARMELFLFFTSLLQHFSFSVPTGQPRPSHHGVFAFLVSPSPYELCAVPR
Cytochrome P450 2C19 (Homo sapiens), sequence (P33261 whole entry, looked up): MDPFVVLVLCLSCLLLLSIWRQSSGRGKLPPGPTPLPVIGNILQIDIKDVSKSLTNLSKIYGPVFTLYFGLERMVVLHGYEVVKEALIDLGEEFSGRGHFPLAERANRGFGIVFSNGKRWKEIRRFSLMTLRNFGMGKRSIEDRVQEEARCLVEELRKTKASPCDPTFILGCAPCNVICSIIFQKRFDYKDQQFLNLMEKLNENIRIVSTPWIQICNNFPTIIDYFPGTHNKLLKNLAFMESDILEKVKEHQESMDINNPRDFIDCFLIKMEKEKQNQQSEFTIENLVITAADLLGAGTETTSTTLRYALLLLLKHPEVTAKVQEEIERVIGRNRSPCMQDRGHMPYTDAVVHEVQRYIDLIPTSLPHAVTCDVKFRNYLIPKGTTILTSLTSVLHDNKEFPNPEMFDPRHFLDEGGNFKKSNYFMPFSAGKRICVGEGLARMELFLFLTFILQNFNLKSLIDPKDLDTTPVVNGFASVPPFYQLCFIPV
Nuclear receptor subfamily 1 group I member 2 (Homo sapiens), sequence (O75469 whole entry, looked up): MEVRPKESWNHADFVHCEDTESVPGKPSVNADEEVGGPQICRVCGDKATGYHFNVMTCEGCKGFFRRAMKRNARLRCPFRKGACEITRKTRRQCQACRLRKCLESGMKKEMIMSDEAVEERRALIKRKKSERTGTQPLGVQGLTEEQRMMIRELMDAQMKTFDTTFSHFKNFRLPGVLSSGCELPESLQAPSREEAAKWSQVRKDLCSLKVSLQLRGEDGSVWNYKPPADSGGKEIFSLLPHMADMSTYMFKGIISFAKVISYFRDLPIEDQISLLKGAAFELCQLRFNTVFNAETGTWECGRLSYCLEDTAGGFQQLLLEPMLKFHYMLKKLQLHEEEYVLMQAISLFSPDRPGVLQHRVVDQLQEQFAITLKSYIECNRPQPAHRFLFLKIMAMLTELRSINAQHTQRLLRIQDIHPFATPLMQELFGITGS
Cytochrome P450 1A2 (Homo sapiens), sequence (P05177 whole entry, looked up): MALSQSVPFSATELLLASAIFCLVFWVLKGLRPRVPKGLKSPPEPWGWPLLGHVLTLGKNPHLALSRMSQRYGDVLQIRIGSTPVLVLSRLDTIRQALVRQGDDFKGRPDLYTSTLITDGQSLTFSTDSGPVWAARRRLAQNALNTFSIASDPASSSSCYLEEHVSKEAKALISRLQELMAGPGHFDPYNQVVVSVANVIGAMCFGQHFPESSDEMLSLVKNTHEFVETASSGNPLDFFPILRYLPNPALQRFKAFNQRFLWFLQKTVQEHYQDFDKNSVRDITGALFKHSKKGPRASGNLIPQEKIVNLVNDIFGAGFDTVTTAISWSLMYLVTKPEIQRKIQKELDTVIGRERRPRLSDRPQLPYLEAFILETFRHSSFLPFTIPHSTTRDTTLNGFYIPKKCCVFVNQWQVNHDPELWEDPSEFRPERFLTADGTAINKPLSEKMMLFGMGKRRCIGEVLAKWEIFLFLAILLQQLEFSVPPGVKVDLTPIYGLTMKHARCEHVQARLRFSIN
Cytochrome P450 3A4 (Homo sapiens), sequence (P08684 whole entry, looked up): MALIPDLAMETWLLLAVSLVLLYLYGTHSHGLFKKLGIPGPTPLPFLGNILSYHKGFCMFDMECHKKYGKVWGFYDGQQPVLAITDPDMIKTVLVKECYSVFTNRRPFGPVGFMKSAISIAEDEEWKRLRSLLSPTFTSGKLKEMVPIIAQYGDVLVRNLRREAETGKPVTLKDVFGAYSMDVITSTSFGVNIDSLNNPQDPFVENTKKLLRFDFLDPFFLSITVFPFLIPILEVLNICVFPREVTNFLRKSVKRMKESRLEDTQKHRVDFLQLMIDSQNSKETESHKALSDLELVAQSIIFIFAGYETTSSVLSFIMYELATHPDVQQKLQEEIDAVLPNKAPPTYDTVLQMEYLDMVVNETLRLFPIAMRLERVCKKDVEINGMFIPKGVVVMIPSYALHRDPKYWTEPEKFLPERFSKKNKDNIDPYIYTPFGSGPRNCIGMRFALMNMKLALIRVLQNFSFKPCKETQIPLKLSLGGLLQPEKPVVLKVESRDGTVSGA
Voltage-gated inwardly rectifying potassium channel KCNH2 (Homo sapiens), sequence (Q12809 whole entry, looked up): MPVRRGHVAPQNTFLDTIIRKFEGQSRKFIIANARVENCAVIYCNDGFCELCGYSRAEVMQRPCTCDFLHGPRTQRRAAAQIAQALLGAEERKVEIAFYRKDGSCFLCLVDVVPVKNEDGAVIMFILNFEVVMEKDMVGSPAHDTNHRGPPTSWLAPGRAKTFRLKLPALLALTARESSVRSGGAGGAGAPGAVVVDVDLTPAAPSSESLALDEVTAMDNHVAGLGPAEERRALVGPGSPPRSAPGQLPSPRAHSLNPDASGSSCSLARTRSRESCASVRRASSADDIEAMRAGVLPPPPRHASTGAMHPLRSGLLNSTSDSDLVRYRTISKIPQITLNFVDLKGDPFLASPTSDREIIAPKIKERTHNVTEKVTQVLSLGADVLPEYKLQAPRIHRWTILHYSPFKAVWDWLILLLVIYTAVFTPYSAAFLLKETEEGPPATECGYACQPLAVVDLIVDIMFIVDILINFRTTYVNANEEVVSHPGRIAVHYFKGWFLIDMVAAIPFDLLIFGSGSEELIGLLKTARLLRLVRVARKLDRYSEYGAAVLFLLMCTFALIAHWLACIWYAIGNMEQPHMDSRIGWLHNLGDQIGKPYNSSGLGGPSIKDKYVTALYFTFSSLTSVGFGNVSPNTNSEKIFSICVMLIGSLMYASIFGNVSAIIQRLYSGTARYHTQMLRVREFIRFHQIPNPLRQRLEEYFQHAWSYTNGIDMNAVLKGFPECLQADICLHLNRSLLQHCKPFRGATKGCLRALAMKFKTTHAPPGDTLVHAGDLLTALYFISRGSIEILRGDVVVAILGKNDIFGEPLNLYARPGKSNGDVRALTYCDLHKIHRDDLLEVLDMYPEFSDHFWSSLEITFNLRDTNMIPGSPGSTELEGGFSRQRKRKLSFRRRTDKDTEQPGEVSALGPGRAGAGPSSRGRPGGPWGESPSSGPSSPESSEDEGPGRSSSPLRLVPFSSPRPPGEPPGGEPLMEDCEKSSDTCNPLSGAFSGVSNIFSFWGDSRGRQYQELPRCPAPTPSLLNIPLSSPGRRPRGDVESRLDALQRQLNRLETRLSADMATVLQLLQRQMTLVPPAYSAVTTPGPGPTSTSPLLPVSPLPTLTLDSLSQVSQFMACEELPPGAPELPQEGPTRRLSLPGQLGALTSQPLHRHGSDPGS

With `[O-]/[N+](=N\O)c1ccccc1`, the Potency entry in assay [1], in [2], in assay [3], in assay [4], in [5] and in assay [8] was “inactive” in each case. Moreover, the Potency entry in [9] is “inactive”. Further, the Potency is 62.7 µM (active) and 39.9 µM (active) in [6]; 22.2 µM (active) and 25.2 µM (active) in [7].
Regarding `C=C1C[C@H]2[C@@H]3C=C(C)C4=CC(=O)CC[C@]4(C)[C@H]3CC[C@]2(C)[C@@]1(OC(C)=O)C(C)=O`, the Potency result in assay [1], in assay [2], in [4], in assay [5], in [11] and in assay [12] was “inactive” each time. The Potency entry in [7], in assay [8] and in assay [9] was “inactive” each time. The Potency was 31.3 µM (active) in assay [10]; 28.9 µM (active) and 9.77 µM (active) in [6]; 22.9 µM (active) and 17.4 µM (active) in [13].
As for `C=C[C@H]1CN2CC[C@H]1C[C@H]2[C@H](O)c1ccnc2ccc(OC)cc12`, in assay [1], the Potency is 30.6 µM (active). Also, the Potency entry in assay [2], in assay [3], in assay [4], in [5] and in [6] was “inactive” each time. The max activation in [14] was -0.698% (inactive).
Take `CC/C(=C(/CC)c1ccc(O)cc1)c1ccc(O)cc1`: the Potency entry in assay [1], in assay [2], in assay [4], in assay [5] and in [8] was “inactive” throughout. In assay [3], the Potency is 60.6 µM (active) and 61.1 µM (active) and 26.6 µM (active). The max activation in [14] was 5.39% (inactive).
`CCCCCCCCCCCCO`: the Potency entry in assay [1], in [2], in [3], in assay [4], in assay [5] and in assay [10] was “inactive” in each case. In addition, the Potency result in [8] and in [9] was “inactive” throughout. Besides, the Potency in assay [6] was 31.3 µM (active); in assay [13] it was “inactive and 22.2 µM (active)”; in assay [7], “inactive and 27.9 µM (active)”.
Take `C=CC(C)(O)CCC=C(C)C` (stereo not drawn): the Potency entry in assay [1], in assay [2], in [3], in assay [4], in assay [5] and in [10] was “inactive” throughout. The Potency result in [15], in assay [6], in [7], in [8] and in [9] was “inactive” in each case.
In the case of `CCCCCCOCCOCCO`, the Potency result in assay [1], in assay [2], in assay [3], in [4], in [5] and in assay [8] was “inactive” each time.
As to `NCCOCCO`, the Potency entry in assay [1], in assay [2], in [3], in assay [4], in [5] and in assay [10] was “inactive” throughout. Also, the Potency entry in assay [6], in assay [13], in assay [7], in assay [8] and in assay [9] was “inactive” throughout.
As for `CN(C)CCCN1c2ccccc2Sc2ccc(Cl)cc21`, the Potency is 27.3 µM (active) and 26.6 µM (active) in [1]; 54.5 µM (active) and 29.8 µM (active) in assay [3]; 61.1 µM (active) and 29.8 µM (active) in assay [5].
On to `CCCCCC=O`, for which the Potency result in assay [1], in assay [2], in [3], in [4], in assay [5] and in [10] was “inactive” in each case. Moreover, the Potency result in assay [6], in assay [13], in assay [7], in [8] and in assay [9] was “inactive” throughout.
Take `Oc1ccc(C(c2ccc(O)cc2)C(Cl)(Cl)Cl)cc1`: the Potency entry in [1], in [2], in [4], in [7] and in assay [8] was “inactive” throughout. In addition, the Potency is 54.5 µM (active) in assay [3]; “inactive and 61.1 µM (active)” in assay [10]; 17.8 µM (active) and 20 µM (active) in [6]; 22.4 µM (active) and 12.6 µM (active) in assay [13]; 17.8 µM (active) and 20 µM (active) in assay [9].
For `Cc1cccc(Nc2ccccc2C(=O)O)c1C`, the Potency result in [1], in assay [2], in assay [3], in assay [4], in assay [5] and in [15] was “inactive” each time. For the same compound, the Potency result in assay [6], in assay [8] and in assay [9] was “inactive” in each case. The Potency is 48.6 µM (active) and inactive in assay [10]; 31.7 µM (active) and 30.9 µM (active) in assay [13].
On to `c1ccc2cc3ccccc3cc2c1`, for which the Potency result in assay [1], in assay [2], in assay [3], in assay [4], in assay [5] and in [8] was “inactive” each time. Further, in [9], the Potency result was “inactive”. Moreover, the Potency in assay [10] was 35.5 µM (active) and 21.7 µM (active); in assay [6] it was 41.2 µM (active) and 79.6 µM (active); in assay [7] it was 653 nM (active) and 502 nM (active).
As to `O=C(O)CCCCCCCCCCCC(=O)O`, the Potency entry in assay [1], in [2], in assay [3], in [4], in assay [5] and in [10] was “inactive” each time. The Potency entry in assay [8] and in assay [9] was “inactive” throughout. In addition, the Potency in assay [15] was 17.6 µM (active); in assay [6], 17.6 µM (active) and 39.9 µM (active).
Turning to `CCCCCCCCCCCCCO`, the Potency result in [1], in [2], in assay [3], in assay [4], in assay [5] and in [10] was “inactive” in each case. For the same compound, the Potency entry in assay [8] and in assay [9] was “inactive” each time. For the same compound, the Potency in assay [6] was 71.8 µM (active) and 36.9 µM (active); in assay [7], “inactive and 26.1 µM (active)”.
For `C[C@]12CC[C@@H]3c4ccc(O)cc4CC[C@H]3[C@@H]1CC[C@@H]2O`, the Potency result in assay [1], in [4], in assay [5], in assay [13] and in assay [9] was “inactive” each time. Further, the Potency in [3] is 61 µM (active) and 61.1 µM (active); in [6] it was 7.95 µM (active) and 5.64 µM (active). The max activation in assay [14] is -1.66% (inactive).
In the case of `CN1CCOCC1`, the Potency entry in assay [1], in [2], in assay [3], in [4], in assay [5] and in assay [8] was “inactive” throughout.
